Measured values taken from PubChem BioAssay (NCATS).
Inconclusive results are not listed. The source made the active and inactive calls. Calls come from the whole dose curve; as a rule, active = well fitted inhibition curve with a large enough effect; inconclusive = small, poorly fitted or top-dose-only effect; inactive = flat fitted curve, though single readings scatter.

Experiments:
Assay in all cases: qHTS profiling for inhibitors of Plasmodium falciparum proliferation (AID 504749); note: nearly all actives have a fitted effect of over 60% in size
Settings in all cases: P. falciparum in erythrocytes, SYBR Green DNA, 72 h; series mostly up to 28.7 µM
CP194 = test system: CP194
Method in brief: (§1)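 Fluorescence of SYBR Green-bound parasite DNA, read at 485/535 nm, served as the growth measure. Infected erythrocytes were cultured with compound 72 h; artemisinin (0.29 uM) and DMSO wells defined the normalization range.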

CP201 = test system: CP201
Method in brief: as §1

CP203 = test system: CP203
Method in brief: as §1

CP211 = test system: CP211
Method in brief: as §1

CP215 = test system: CP215
Method in brief: as §1

CP217 = test system: CP217
Method in brief: as §1

CP237 = test system: CP237
Method in brief: as §1

CP238 = test system: CP238
Method in brief: as §1

CP247 = test system: CP247
Method in brief: as §1

CP250 = test system: CP250
Method in brief: as §1

CP252 = test system: CP252
Method in brief: as §1

CP256 = test system: CP256
Method in brief: as §1

CP260 = test system: CP260
Method in brief: as §1

CP262 = test system: CP262
Method in brief: as §1

CP265 = test system: CP265
Method in brief: as §1

CP266 = test system: CP266
Method in brief: as §1

CP268 = test system: CP268
Method in brief: as §1

CP269 = test system: CP269
Method in brief: as §1

CP286 = test system: CP286
Method in brief: as §1

CP291 = test system: CP291
Method in brief: as §1

Measured: Potency

CC(C)=CCC/C(C)=C/CC/C(C)=C/CC/C=C(\C)CC/C=C(\C)CCC=C(C)C
inactive: all assays above

O=P(O)(O)O
inactive: all assays above

O=C(O)COc1ccccc1/C=N/NC(=O)c1ccncc1
inactive: all assays above

CS(=O)(=O)OCC(O)C(O)COS(C)(=O)=O (stereo not given)
inactive: all assays above

CCCCC/C=C\C/C=C\C/C=C\CCCCC(=O)O
inactive: all assays above

Cc1ccc(S(=O)(=O)NCl)cc1
inactive: all assays above

C=CC(C)(O)CC/C=C(\C)CCC=C(C)C (stereo not given)
inactive: all assays above

O=C(OCc1ccccc1)c1ccc(O)cc1
inactive: all assays above

O=C(O)c1ccc(OCCn2ccnc2)cc1
inactive: all assays above

Nc1ncnc2c1ncn2CCOCP(=O)(O)O
inactive: all assays above

O=C(O)CCC/C=C\C[C@@H]1[C@@H](/C=C/[C@@H](O)COc2cccc(Cl)c2)[C@H](O)C[C@@H]1O
inactive: all assays above

CC(=O)Nc1ccc(OC(C)=O)cc1
inactive: all assays above
